From PubChem BioAssay AID1347075 (National Center for Advancing Translational Sciences (NCATS), 2019) come the findings set out here.

Hit rate of the full screen: of about 400,000 compounds, about 5,500 (1.4%) were called active. Entries that show only a call come without a potency. Another 9% or so got no clear call; they are omitted. Calls come from the whole dose curve; as a rule, active = well fitted cell-killing curve with a large enough effect; inconclusive = small, poorly fitted or top-dose-only effect, or effect the other way; inactive = flat fitted curve, though single readings scatter. The full list was thinned out, with actives kept by preference.
Potency is the fitted concentration of half-maximal effect.

This experiment in a line: qHTS assay for MDR1-selective chemotherapeutics: Primary screen using the parental adenocarcinoma cell KB-3-1. Note: nearly all actives have a fitted effect of over 60% in size. The conditions noted are these: KB-3-1 viability, CellTiter-Glo ATP luminescence, 72 h; series mostly up to 46.1 µM. From the text: A prime difficulty in effectively treating cancer is the development of cellular resistance to multiple structurally unrelated anticancer drugs, a phenomenon known as multidrug resistance (MDR). […] Numerous strategies to overcome P-gp-mediated MDR have been explored, including the design of drugs that evade recognition and efflux, and development of inhibitors to block efflux and restore drug accumulation. […] An alternative approach is to exploit resistance by identifying drugs that target MDR cells over the non-resistant parental cells from which they were selected. […] The development of MDR1-selective agents represents a new strategy for resolving multidrug resistance, as it remains a long-standing clinical challenge for cancer chemotherapy.
Our goal is to identify compounds that selectively kill P-gp-expressing MDR cells. We will identify MDR1-selective compounds by comparing toxicity of compounds in the screening library against parental, drug-naive (KB-3-1) adenocarcinoma cells as well as their drug-selected MDR sub-line (KB-V1). The differential toxicity of compounds against these two cell lines will be used to identify MDR1-selective compounds, whose cytotoxicity is potentiated, rather than diminished, by P-gp expression. This assay will be utilized to conduct a quantitative high-throughput screen (qHTS) in collaboration with the NIH Chemical Genomics Center to identify selective agents, and probe hits arising from the screen will be validated using secondary assays and characterized through a well-established follow-up research program. This screen was run against the entire NCGC library collection of about 400,000 compounds.
NIH Molecular Libraries Probe Production Network [MLPCN]
NIH Chemical Genomics Center [NCGC]
PI: Michael Gottesman PhD, National Cancer Institute, NIH
Briefly, 5 microL of media containing either KB-3-1 cells (columns 1-2, 4-48) are dispensed into Greiner white, treated solid-bottom 1536-well assay plates (media-only control is added to column 3). Compounds are then transferred via Kalypsys pin tool equipped with 1536-pin array (10 nL slotted pins, V&P Scientific, San Diego, CA). Following addition of compound, the plates are incubated at 37 degrees C for 72 hours. CellTiter-Glo (2.5 µL/well) is then added, and the plates are read in a ViewLux reader (Perkin-Elmer, clear luminescence filter, 1 second exposure, 1x binning) following a 10 minute incubation. All cells are dispensed in DMEM phenol-red free media containing 10% FBS.
Library plates were screened starting from the lowest and proceeding to the highest concentration. Vehicle-only plates, with DMSO being pin-transferred to columns 5-48, will be inserted uniformly at the beginning and the end of each library in order to monitor and record any shifts in the background, which can be affected by reagent dispensers or loss in enzyme activity over time. Screening data will be corrected, normalized, and concentration-effect relationships will be derived by using publicly-available NCGC, NCATS curve fitting algorithms (http://ncgc.nih.gov/pub/openhts).
(Quantitative high-throughput screening tests each substance at several concentrations.)
`COCCNC(=O)c1ccc(S(=O)(=O)c2ccc(Cl)cc2)c(NC(C)=O)c1`: the Potency entry is “inactive”.

In the case of `CCC1CCCCN1C(=O)Cn1c(=O)n(CCCCCC(=O)NCc2ccccc2)c(=O)c2sccc21` (stereo unspecified), the Potency entry was “inactive”.

Turning to `O=S(=O)(CCc1nc2ccccc2o1)c1ccc(Cl)cc1`, the Potency result is “inactive”.

Turning to `COc1ccc2cc(C3=CC(=O)C[C@H](c4ccc5c(c4)OCO5)C3)ccc2c1`, the Potency result is “inactive”.

In the case of `COc1ccc(CCNC(=O)Nc2ccc3c(c2)c(=O)n(C)n3C)cc1OC`, the Potency entry was “inactive”.

In the case of `CCN(CC)CCCNC(=O)c1cc2c(=O)[nH]c3ccc(C)cc3c2s1`, the Potency entry is “inactive”.

Take `CCCOC(=O)c1[nH]c2c(c1C)C(=O)CC(c1cccs1)C2` (stereo unspecified): the Potency is 0.651 µM (active).

As for `CCC(=O)N1CCc2cc(S(=O)(=O)NC(Cc3ccccc3)C(=O)NCc3ccccc3)ccc21` (stereo unspecified), the Potency entry is “inactive”.

Take `Cc1cccc2c(=O)cc(CSc3ccccc3NC(=O)C(C)C)[nH]c12`: the Potency entry was “inactive”.

On to `CCCOc1cccc(C(=O)Nc2cccc(NC(=O)c3ccc(C(C)(C)C)cc3)c2)c1`, for which the Potency entry was “inactive”.

On to `CCc1ccc(OCCCn2c(CCCNC(=O)C3CCCCC3)nc3ccccc32)cc1`, for which the Potency entry was “inactive”.

With `COc1cc(NC(=O)CCn2nc(C)cc2C)cc(OC)c1OC`, the Potency entry was “inactive”.

Consider `COc1ccccc1CNC(=O)CCn1c(=O)c2ccccc2n(CC(=O)Nc2cccc(Cl)c2)c1=O`, for which the Potency entry was “inactive”.

As for `N#C/C(=C\c1cccc(F)c1)c1nc(-c2cc3c(ccc4ccccc43)oc2=O)cs1`, the Potency entry was “inactive”.

As to `CCc1cccc(C)c1NS(=O)(=O)c1cc(Br)cnc1N`, the Potency entry was “inactive”.

On to `COc1ccc(-c2cccc(NS(=O)(=O)c3cc(C)c(OC)c(C)c3C)c2)nn1`, for which the Potency is 3.66 µM (active).

Consider `CCN(CCCNC(=O)c1cc2c(=O)n(CC)c3ccccc3c2s1)Cc1ccccc1`, for which the Potency entry was “inactive”.

Consider `O=C(Nc1nc2ccc([N+](=O)[O-])cc2s1)c1ccc(S(=O)(=O)N2CCCc3ccccc32)cc1`, for which the Potency is 2.06 µM (active).

On to `Cc1ccn2c(-c3csc(Nc4ccc(C(=O)O)cc4)n3)c(C)nc2c1`, for which the Potency result is “inactive”.

In the case of `C/C(=N\NC(=O)c1ccoc1C)c1ccccc1O`, the Potency was 14.6 µM (active).

For `COc1cc(CNCCSc2nnnn2C)ccc1OCc1ccc(Cl)cc1Cl`, the Potency entry is “inactive”.

Regarding `Cc1ccc(S(=O)(=O)N(C)C2(C)CCS(=O)(=O)C2)cc1` (stereo unspecified), the Potency result was “inactive”.

With `Cc1nn(CC(=O)O)c(=O)c2cc3cc(F)ccc3n12`, the Potency entry was “inactive”.

Consider `CN(C)Cc1cn(-c2ccccc2)nc1-c1ccccc1`, for which the Potency result is “inactive”.

For the molecule `COc1nc(N=C(N)N)nc2c(C)cccc12`, the Potency entry was “inactive”.

Turning to `Cc1ccc(Cl)cc1NC(=O)CSc1nccn1C`, the Potency result was “inactive”.

Turning to `CCCCn1c(=N)c(S(=O)(=O)c2ccccc2)cc2c(=O)n3cccc(C)c3nc21`, the Potency entry was “inactive”.

For the molecule `CCCCCn1c(CCCNC(=O)c2ccccc2OC)nc2ccccc21`, the Potency result was “inactive”.

For `COc1cccc(CNC(=O)C2CCN(S(=O)(=O)c3ccc4c(ccn4C)c3)CC2)c1`, the Potency entry was “inactive”.

Take `COc1ccccc1C(=O)Nc1nc2nc(-c3ccccc3)cc(=O)n2[nH]1`: the Potency result was “inactive”.

On to `CCOc1ccc(NC(=O)Cn2c(=O)n(CCCC(=O)NCc3ccc4c(c3)OCO4)c(=O)c3ccccc32)cc1`, for which the Potency result was “inactive”.

Take `CCN(CCCNC(=O)Cn1ncc2c([nH]c3ccccc32)c1=O)c1cccc(C)c1`: the Potency result is “inactive”.

As to `CC(=O)c1c(C)oc2ccc(NS(=O)(=O)c3ccccc3)cc12`, the Potency result is “inactive”.

As to `O=C(CCn1c(=O)c2ccccc2n(Cc2ccc(Cl)cc2)c1=O)NCc1ccc2c(c1)OCO2`, the Potency result is “inactive”.

In the case of `CCn1c(=O)c(=O)n(CC)c2cc(S(=O)(=O)N3CCc4ccccc43)ccc21`, the Potency was 20.6 µM (active).

Turning to `COc1cccc(-c2nc(S(=O)(=O)c3ccc(C)cc3)c(NCc3ccccc3)o2)c1`, the Potency result was “inactive”.

Turning to `CCOc1cc(NC(=O)Nc2ccccc2)c(OCC)cc1NC(=O)CC`, the Potency entry was “inactive”.

As to `COc1ccccc1N1CCN(CCCNC(=O)c2cnn(-c3ccccc3Cl)c2C2CCN(C(=O)OC(C)(C)C)CC2)CC1`, the Potency entry was “inactive”.

For `Cc1csc(NC(=S)Nc2cccc(Cl)c2)n1`, the Potency was 20.6 µM (active).

With `Cc1cccc(N2CCN(C(=O)c3ccc(Nc4nc5ccccc5n5nnnc45)cc3)CC2)c1C`, the Potency result was “inactive”.

`Cc1ccccc1-c1nc(CS(=O)(=O)CC(=O)Nc2cc(Cl)cc(Cl)c2)c(C)o1`: the Potency entry is “inactive”.

`CCC1CN(S(=O)(=O)c2cc(-c3cc(C)no3)ccc2C)c2cc(C)ccc2O1` (stereo unspecified): the Potency result is “inactive”.

For the molecule `COc1ccc(Nc2ncc(C(=O)N3CCN(c4ccccc4OC)CC3)c3ccccc23)cc1`, the Potency result is “inactive”.

Consider `COc1cc(C(=O)NCC(c2ccc(Cl)cc2)N2CCOCC2)cc(OC)c1OC` (stereo unspecified), for which the Potency entry was “inactive”.

Consider `CN(N=O)c1ccc(C=C2c3ccccc3-c3ccccc32)cc1`, for which the Potency result is “inactive”.

In the case of `COc1ccc(Cl)cc1NC(=O)CN(C)C(=O)c1cc(-c2cccs2)nn1-c1ccccc1`, the Potency is 20.6 µM (active).

As to `COc1ccccc1N1CCN(c2ccc(=O)n(CC(=O)NCc3ccc(OC(C)C)cc3)n2)CC1`, the Potency entry was “inactive”.

Turning to `CCN(CC)CCNc1ncnc2c1cnn2-c1cc(Cl)ccc1C`, the Potency entry is “inactive”.

`CN(C)c1ccc(/C=C/C=C/c2ccnc3ccccc23)cc1`: the Potency is 5.8 µM (active).

As for `Nc1c(C(=O)NCc2ccccc2)nnn1Cc1cccc(Cl)c1`, the Potency is 20.6 µM (active).

As for `Cc1cn(C)c(CC(=O)NCc2ccccc2)c1C(=O)O`, the Potency result is “inactive”.

As to `CCOc1ccc(N(CC)S(=O)(=O)N2CCCC(C(=O)NCc3ccc(SC)cc3)C2)cc1` (stereo unspecified), the Potency result is “inactive”.

Regarding `O=C(NNC(=S)NC(=O)c1cn(-c2ccccc2)nc1-c1ccccc1)c1ccncc1`, the Potency was 8.2 µM (active).

For `Cc1ccc(Nc2nc(-c3ccc(O)cc3O)cs2)nc1`, the Potency is 20.6 µM (active).

Take `C[n+]1ccc(/C=C/c2c[nH]c3ccccc23)cc1`: the Potency was 1.16 µM (active).

Turning to `COc1ccccc1CN1CCC(CNC(=O)c2cnn(-c3ccccc3Cl)c2C2CCN(C(=O)OC(C)(C)C)CC2)CC1`, the Potency result is “inactive”.

As to `COc1ccc(C2C(C(C)=O)=C(O)C(=O)N2CCc2c[nH]c3ccccc23)cc1` (stereo unspecified), the Potency entry is “inactive”.

On to `Cc1cc(=O)n(CC(=O)Nc2cccc([N+](=O)[O-])c2)c(-n2nc(C)cc2C)n1`, for which the Potency entry is “inactive”.

As to `CCOC(=O)C(Cc1ccccc1)NC(=O)CCc1c(C)nc2c(c(C)nn2-c2ccc(C)c(C)c2)c1C` (stereo unspecified), the Potency entry was “inactive”.

As to `CCN1CCN(C(c2cccnc2)c2cc(Cl)c3cccnc3c2O)CC1` (stereo unspecified), the Potency was 7.31 µM (active).

Regarding `NS(=O)(=O)c1ccc(NC(=O)COc2ccc(S(=O)(=O)NC3CCCCC3)cc2)cc1`, the Potency result was “inactive”.
